Assay outcomes: PubChem, Center for Chemical Genomics, University of Michigan
Dicer inh: human Dicer pre-microRNA cleavage inhibition. z-score at 25 µM. hit rate 6% among 47,000. Q9UPY3. cat-ELCCA pre-miR-21 Dicer processing, chemiluminescence; active compounds read high; in the data active means z-score above about 3, passing the limit was not always enough;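 further: higher signal means more uncleaved substrate so more Dicer inhibition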
Target sequence (Q9UPY3 whole entry, looked up): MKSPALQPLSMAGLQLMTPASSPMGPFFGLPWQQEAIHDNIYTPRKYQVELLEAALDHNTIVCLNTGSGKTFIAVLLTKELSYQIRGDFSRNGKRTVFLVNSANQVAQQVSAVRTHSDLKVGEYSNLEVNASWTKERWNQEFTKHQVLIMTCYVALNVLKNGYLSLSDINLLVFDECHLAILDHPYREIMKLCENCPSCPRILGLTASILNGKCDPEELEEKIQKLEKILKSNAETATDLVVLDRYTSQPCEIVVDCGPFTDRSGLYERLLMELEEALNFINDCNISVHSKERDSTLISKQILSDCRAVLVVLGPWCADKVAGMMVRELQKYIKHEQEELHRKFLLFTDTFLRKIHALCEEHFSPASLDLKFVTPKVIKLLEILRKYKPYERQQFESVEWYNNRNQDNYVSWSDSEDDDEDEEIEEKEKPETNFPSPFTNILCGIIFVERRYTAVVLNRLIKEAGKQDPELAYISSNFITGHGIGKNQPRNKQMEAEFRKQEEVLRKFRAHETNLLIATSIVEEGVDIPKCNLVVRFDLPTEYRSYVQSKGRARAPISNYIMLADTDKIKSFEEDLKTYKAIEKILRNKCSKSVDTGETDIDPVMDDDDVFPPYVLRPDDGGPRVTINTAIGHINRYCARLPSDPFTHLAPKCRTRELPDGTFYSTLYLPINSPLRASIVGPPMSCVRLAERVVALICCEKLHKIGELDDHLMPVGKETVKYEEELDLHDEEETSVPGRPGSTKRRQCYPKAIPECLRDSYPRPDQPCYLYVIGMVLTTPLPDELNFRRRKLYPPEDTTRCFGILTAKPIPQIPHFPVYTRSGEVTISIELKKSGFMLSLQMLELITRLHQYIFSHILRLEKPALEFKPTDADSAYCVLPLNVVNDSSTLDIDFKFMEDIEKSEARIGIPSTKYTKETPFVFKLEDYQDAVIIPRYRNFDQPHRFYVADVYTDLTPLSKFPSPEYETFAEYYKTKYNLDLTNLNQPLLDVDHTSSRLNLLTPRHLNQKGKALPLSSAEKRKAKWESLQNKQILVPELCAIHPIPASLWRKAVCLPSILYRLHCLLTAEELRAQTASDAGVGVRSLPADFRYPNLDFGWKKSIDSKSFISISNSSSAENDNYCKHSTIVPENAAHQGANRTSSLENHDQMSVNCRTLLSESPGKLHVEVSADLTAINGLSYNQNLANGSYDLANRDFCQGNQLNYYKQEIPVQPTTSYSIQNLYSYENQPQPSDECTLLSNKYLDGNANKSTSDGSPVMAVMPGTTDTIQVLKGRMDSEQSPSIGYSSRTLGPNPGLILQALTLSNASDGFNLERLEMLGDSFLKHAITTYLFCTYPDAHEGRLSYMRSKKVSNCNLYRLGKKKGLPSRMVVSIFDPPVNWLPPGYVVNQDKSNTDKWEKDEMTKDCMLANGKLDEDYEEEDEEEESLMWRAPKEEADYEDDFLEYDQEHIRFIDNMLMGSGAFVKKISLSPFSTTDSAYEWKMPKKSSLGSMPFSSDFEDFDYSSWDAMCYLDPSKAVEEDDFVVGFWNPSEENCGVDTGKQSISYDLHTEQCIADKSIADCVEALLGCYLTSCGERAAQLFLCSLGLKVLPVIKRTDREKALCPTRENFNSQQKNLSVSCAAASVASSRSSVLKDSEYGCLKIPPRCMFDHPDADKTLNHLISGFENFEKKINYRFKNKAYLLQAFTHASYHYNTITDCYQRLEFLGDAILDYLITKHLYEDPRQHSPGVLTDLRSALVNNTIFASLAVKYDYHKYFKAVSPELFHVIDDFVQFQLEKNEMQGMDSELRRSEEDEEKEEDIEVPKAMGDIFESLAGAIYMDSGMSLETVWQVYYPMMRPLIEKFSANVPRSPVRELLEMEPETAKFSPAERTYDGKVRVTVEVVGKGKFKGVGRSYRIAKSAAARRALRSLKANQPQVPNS
Each line names hits and unclear results; the compound was inactive in the other large screens. Many of the other results were omitted from the sample, so hits are more common in it than they were.

Cc1ccn2c(-c3csc(Nc4ccc(O)cc4)n3)c(C)nc2c1	Dicer inh 7.1
O=C(Nc1ccc(OCc2ccccc2)cc1)N1CCCc2ccccc21	none
O=[N+]([O-])c1cc(C2SCCS2)ccc1SCc1ccco1	none
NS(=O)(=O)c1ccc(CCNc2ncnc3nc[nH]c23)cc1	none
O=c1oc2c(-c3ccccc3Cl)cc(O)cc2s1	Dicer inh 3.6
CC1(C)CC(=O)C2=C(C1)NC1=C(C(=O)c3ccccc31)C2c1cccc(O)c1 (configuration not stated)	none
O=C1c2cc([N+](=O)[O-])ccc2-c2c1cc([N+](=O)[O-])cc2C(=O)N1CCCCC1	none
Cc1onc(-c2ccccc2)c1N1C(=O)CCN(Cc2ccccc2)C1=O	none
CCOC(=O)CSc1nc(C)cc(C)c1C#N	none
Cc1cc(NC(=O)/C(C#N)=C/c2ccc(Cl)cc2Cl)no1	none
O=C(OCc1ccccc1)C1=NNC2(CC(=O)N(c3ccc(Cl)cc3)C2=O)C1 (configuration not stated)	none
CCOC(=O)c1cc(-c2ccccc2)sc1NC(=O)Nc1ccc(Cl)c(Cl)c1	none
Cc1nc(C(F)(F)F)nc(Sc2ccccc2Cl)c1Oc1ccccc1	none
COc1ccc(C2=Nc3ccccc3SC(c3ccccc3)C2)c(O)c1 (configuration not stated)	none
Nc1ccc2oc(-c3ccccc3F)nc2c1	none
COC(=O)c1ccc(N2CCc3cc4ccc(C)cc4nc32)cc1	Dicer inh 3
Cc1ccc(NC(=S)Nc2ccc(C)c(C)c2)cc1C	none
COc1c(Br)cc(-c2nnn(Cc3ccc(C)cc3)n2)cc1Br	none
CSc1ccc(CN2CCN(S(=O)(=O)c3ccccc3)CC2)cc1	none
Cc1cc2c(NS(=O)(=O)c3cn(C)cn3)cccc2nn1	none
CSc1nnc2c(n1)OC(c1ccc(Cl)cc1)N(C(C)=O)c1ccccc1-2 (configuration not stated)	none
CC(C)OC(=O)C(C)Oc1ccc2c(=O)c(Oc3ccccc3Br)coc2c1 (configuration not stated)	none
Cc1ccc(/C=N\Nc2nc3ccccc3nc2/C=C/c2cccs2)cc1	none
CN1c2ccsc2C(=O)/C(=N\Nc2cccc(C(F)(F)F)c2)S1(=O)=O	none
O=C(O)CCC(=O)NCC(=O)c1ccc(OC(F)F)cc1	none
O=C(CSc1n[nH]c(=O)n1C1Cc2ccccc2C1)Nc1ccccc1	none
CN(C)c1ccc(C2N[C@@H](C(=O)O)C(C)(C)S2)cc1 (some centres not stated)	none
CCOC(=O)c1cc(-c2ccccc2)sc1NC(=O)CSc1nc2ccccc2[nH]1	none
O=C1C(=O)N(CCCN2CCOCC2)C(c2cccnc2)/C1=C(\O)c1ccc(Br)cc1 (configuration not stated)	none
N#Cc1c(=O)c2ccccc2n2c1[nH]c1ccccc12	none
CCCCOc1ccccc1C1C(C(=O)OC(C)C)=C(C)NC2=C1C(=O)CCC2 (configuration not stated)	none
CC1=C(C(=O)OCCc2ccccc2)C(c2ccccc2)C2=C(CC(C)(C)CC2=O)N1 (configuration not stated)	none
CCCOc1ccccc1C1C(C(=O)OC(C)C)=C(C)Nc2nnnn21 (configuration not stated)	none
CCCCCCOc1ccc(NS(=O)(=O)c2ccc(OC)cc2)cc1	none
COc1cccc(-c2nnc(SCc3ccc(Cl)cc3)o2)c1	Dicer inh 3.1
CCOC(=O)/C(C#N)=C\Nc1cc(OC)cc2cccnc12	none
Cc1onc(-c2ccccc2)c1-c1csc(Nc2ccc(Cl)cc2)n1	none
Cc1ccc(N2C(=O)CC(SCC(=O)Nc3cc(C(F)(F)F)cc(C(F)(F)F)c3)C2=O)cc1[N+](=O)[O-] (configuration not stated)	none
Cc1ccn2cc(-c3cccc(S(=O)(=O)N4CCOCC4)c3)nc2c1	none
CCOC(=O)c1c(NC(C)=O)sc2c1CCC(Sc1ccccc1)C2=O (configuration not stated)	none
O=C1C2Sc3[nH]c(=O)sc3C(c3ccc(O)cc3)C2C(=O)N1c1ccc(Br)cc1 (configuration not stated)	none
Cc1ccc(S(=O)(=O)n2nc(-c3ccc(Cl)cc3)nc2NCc2ccco2)cc1	Dicer inh 3.39
CCCCOc1ccc(C2c3c(oc4ccccc4c3=O)C(=O)N2c2ccccn2)cc1OCC (configuration not stated)	Dicer inh 4.61
CCOC(=O)N1CCC(N2CCCC(C(=O)N3CCCC3)C2)CC1 (configuration not stated)	none
COC(=O)c1scc2c(N3CCC(n4cccc4)CC3)cc(C(F)(F)F)nc12	none
COc1ccc(S(=O)(=O)Nc2cc(OC)c(Cl)cc2OC)cc1	none
Oc1ccc2ncccc2c1C(Nc1ccccn1)c1cccc(Cl)c1 (configuration not stated)	none
CC(=O)Cn1nc2n(c1=O)-c1ccccc1SC2	none
Cc1ccc(-c2cc3ccccc3[nH]2)cc1	Dicer inh 16
COC(=O)c1sc(N2CCCCC2)c(C#N)c1N	Dicer inh 29
CCCN1C(=O)C2(/C(=C(/O)c3ccc(Cl)cc3)C(=O)C(=O)N2CC2CCCO2)c2ccccc21 (configuration not stated)	none
CN(C)c1cccc(N(C)C)c1CNC(=O)Nc1ccccc1	none
CSc1ccc(C2Nc3ccccc3NC3=C2C(=O)CC(c2ccccc2)C3)cc1 (configuration not stated)	none
CCOC(=O)c1c(C)n(-c2ccccc2)c2c1cc(O)c1ccccc12	none
CC(C)(C)NC(=S)N/N=C/C=N/NC(=S)NC(C)(C)C	Dicer inh 4.3
Cn1nc(-c2ccc(Cl)cc2)cc1NC(=O)Nc1ccc(OCc2ccccc2)cc1	none
CCOCCOC(=O)C1=C(C)NC2=C(C(=O)CCC2)C1c1ccc(C)cc1 (configuration not stated)	none
CCOc1ccc2nc(NC3=NCN(CCCN4CCOCC4)CN3)nc(C)c2c1	Dicer inh 3.75
N#CC1=C2N=C(N)c3ccccc3N2C2=C(C(=O)CCC2)C1c1ccc(Br)cc1 (configuration not stated)	none
CCOC(=O)CCCN1C(=O)S/C(=C/c2ccc(OC)cc2)C1=S	none
CCN(C(=Nc1ccc(Cl)cc1)SC)c1ccccc1	Dicer inh 3.4
Cn1ccnc1SCC(=O)Nc1ccc(F)c(F)c1	none
Cc1coc(=O)n1-c1ccc(Cl)cc1Cl	none
Cc1cccc(C(=O)Oc2ccc3oc(=O)sc3c2)c1	Dicer inh 5.5
Cn1c(=O)c2c(nc(NCCO)n2Cc2cccc(F)c2)n(C)c1=O	none
COc1ccc(NC(c2ccccn2)c2ccc3cccnc3c2O)cc1 (configuration not stated)	Dicer inh 3.12
NC(=O)CCOC1CCN(C(c2ccccc2)c2ccccc2)CC1	none
N=c1c(C(N)=O)cc2c(=O)n3ccccc3nc2n1Cc1ccco1	none
COc1ccc(CCN2C(=O)c3cccc4cc([N+](=O)[O-])cc(c34)C2=O)cc1OC	none
Cn1c(N)c(C(=O)N/N=C/c2ccccc2)sc1=S	none
Cc1cc(O)c(C(C)C)cc1NS(=O)(=O)c1ccccc1	Dicer inh 4.2
COc1cc(/C=C2\CCCCC2=O)cc(OC)c1OC	none
O=C(CSc1nc2ccccc2nc1N1CCOCC1)N1CCN(C2CCCCC2)CC1	none
COC(=O)c1sc(-c2ccccc2)cc1NS(=O)(=O)c1ccc(Cl)cc1Cl	none
